Assay outcomes from PubChem BioAssay.
H9c2 protect – cardioprotection against H2O2-induced cell death, primary screen, uHTS, H9c2 cells, ATPLite luminescence; H9c2 cardiomyocytes, H2O2 injury protection, 2 h; hit rate 0.63% among 360,000; AID 588492, 2011; protection from H2O2 cell death, % at 20 µM;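 active = compounds giving at least 50% protection of heart cells from peroxide-induced death in the single-dose screen, raw or plate-pattern-corrected value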;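 also: 0% = DMSO wells with peroxide and 100% = DMSO wells without peroxide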
PfGluPho inh – PfG6PD enzyme inhibitors, primary screen, biochemical, fluorescence intensity, uHTS; PfGluPho enzyme, NADPH resazurin-diaphorase fluorescence; inhibition, % at 20 µM; hit rate 0.78% among 350,000; AID 504690, 2011;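 active = inhibition reaching at least a set limit at 20 µM in the primary screen, cut at about 59% in these data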;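 also: 0% = DMSO wells with substrate and 100% = DMSO wells lacking glucose-6-phosphate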
TAG inh – inhibitors of triacylglycerol accumulation, primary screen, cell-based, uHTS, fluorescence, H9c2; H9c2 cells, Nile Red lipid (TAG) fluorescence; cells loaded with 200 µM oleic acid; inhibition, % at 12.5 µM; hit rate 0.66% among 230,000; AID 651582, 2012;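 active = pattern-corrected inhibition of lipid staining of at least 50% with the nuclear-stain viability signal not falling by more than 50%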;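 also: 0% = DMSO wells and 100% = triacsin C control wells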
APOBEC3A inh – APOBEC3A ssDNA deaminase inhibitors, primary screen, selectivity assay for APOBEC3G inhibitor project, biochemical, FAM/TAMRA oligo cleavage fluorescence; DNA dC->dU-editing enzyme APOBEC-3A (Homo sapiens), P31941; recombinant A3A, FAM/TAMRA ssDNA deamination fluorescence; inhibition, % at 20 µM; hit rate 0.41% among 330,000; AID 493011, 2011;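 active = at least 40% inhibition at 20 µM here, with at most 30% in a related deaminase screen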;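 also: plate controls were A3A with DMSO for no effect and wells lacking A3A enzyme for full effect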
A3G deaminase – APOBEC3G DNA deaminase inhibitors, primary screen, biochemical, fluorescence, single-stranded DNA substrate, uHTS; DNA dC->dU-editing enzyme APOBEC-3G (Homo sapiens), Q9HC16; recombinant A3G, ssDNA deamination FAM/TAMRA fluorescence; inhibition, % at 20 µM; hit rate 0.28% among 330,000; AID 493012, 2011;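 active = inhibition of at least 40% at 20 µM, with no more than 30% in the related APOBEC3A deaminase screen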;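 also: plate controls were DMSO wells with A3G for no effect and wells lacking A3G enzyme for full effect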
Target sequence (Q9HC16 whole entry, looked up): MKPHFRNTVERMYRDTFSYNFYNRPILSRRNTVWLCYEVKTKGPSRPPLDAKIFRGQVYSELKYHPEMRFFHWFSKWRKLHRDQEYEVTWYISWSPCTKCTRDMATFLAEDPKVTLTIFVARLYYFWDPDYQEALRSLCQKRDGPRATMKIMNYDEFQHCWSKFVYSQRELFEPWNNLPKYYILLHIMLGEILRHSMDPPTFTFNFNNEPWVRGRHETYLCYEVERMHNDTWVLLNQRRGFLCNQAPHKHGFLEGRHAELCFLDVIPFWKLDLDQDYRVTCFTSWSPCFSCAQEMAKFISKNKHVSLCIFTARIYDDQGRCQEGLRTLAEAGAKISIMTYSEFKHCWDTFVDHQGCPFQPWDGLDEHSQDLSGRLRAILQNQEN
NadD block – inhibitors of S. aureus NadD, primary screen, biochemical, colorimetric, uHTS. hit rate 0.78% among 360,000. inhibition, % at 20 µM. Nicotinate-nucleotide adenylyltransferase NadD (Staphylococcus aureus N315). purified NadD enzyme, colorimetric absorbance read-out. AID 602399, 2012; in the data active = inhibition above about 26%
APOBEC3G confirm – APOBEC3G deaminase inhibitor retest, confirmation, biochemical, fluorescence, single-stranded DNA substrate, single concentration | shares compounds with A3G deaminase | recombinant A3G ssDNA deaminase, UDG/FAM-TAMRA fluorescence | inhibition, % at 20 µM | hit rate 72% among 890 | AID 493152, 2011;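 active = inhibition reaching a set limit in any replicate at 20 µM, the limit being 80% of the first screen's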
UDG ctr A3G – E. coli UDG inhibitors, confirmation, counter-screen for APOBEC3G inhibitor project, biochemical, single concentration, fluorescence, FAM/TAMRA oligo; UDG counterscreen; shares compounds with A3G deaminase; 710 tested, under 10 active; inhibition, % at 20 µM;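 active = compounds giving 40% or more inhibition at 20 µM in any one of the three replicates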;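 also: plate controls were DMSO wells with UDG and oligo for no effect and DMSO wells lacking both for full effect; inhibitors lower the FAM signal released by uracil excision and alkaline cleavage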
Target sequence (P12295 whole entry, looked up): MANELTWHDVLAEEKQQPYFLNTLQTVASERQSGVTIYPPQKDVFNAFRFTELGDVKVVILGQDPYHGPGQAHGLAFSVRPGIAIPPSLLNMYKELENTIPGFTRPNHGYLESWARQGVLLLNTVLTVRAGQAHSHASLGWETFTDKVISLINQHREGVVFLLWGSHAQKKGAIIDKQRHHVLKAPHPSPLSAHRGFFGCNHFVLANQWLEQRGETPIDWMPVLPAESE
* marks the source's active call; other numbers are inactive results; · = no result shown. This is a sample that favours compounds with a hit; in the whole collection about 2.9% have one here.

SMILES	H9c2 protect	PfGluPho inh	TAG inh	APOBEC3A inh	A3G deaminase	NadD block	APOBEC3G confirm	UDG ctr A3G
Cc1cc(-c2n[nH]c(=S)n2/N=C/c2ccc(C)o2)n[nH]1	4	26	7	-5	40*	1	84*	-5
COc1ccc(OC)c(NC(=O)Nc2ccc3c(c2)OCO3)c1	-3	27	-20	1	-3	0	·	·
O=C(CNc1cc(S(=O)(=O)N2CCOCC2)ccc1N1CCOCC1)Nc1cccc(C(F)(F)F)c1	-5	-8	3	2	41*	2	3	·
CC(C)(C)OC(=O)C[C@@H]1C/C=C\C[C@@H](CC(=O)N[C@@H](CO)Cc2ccccc2)C(=O)N2CCC[C@@H]2COC1=O	6	-3	-6	4	-3	-12	·	·
CCCn1c(-c2ccc(F)cc2)n[nH]c1=S	1	21	·	-5	36	3	·	·
Cc1ccc(/C=N/NC(=O)c2nnn(-c3nonc3N)c2CNc2ccccc2)cc1	-1	14	·	-3	-3	12	·	·
CNC(=O)COC(=O)COc1ccc2c(C)cc(=O)oc2c1	29	11	-3	-3	-11	-2	·	·
CCOC(=O)c1ccc(NC(=O)CCOc2ccccc2)cc1	-10	2	8	-1	-2	-8	·	·
O=[N+]([O-])c1ccccc1-c1ccc(/C=N/n2cnnc2)o1	9	10	·	3	0	13	·	·
CN(C(=O)COC(=O)CSc1ccc([N+](=O)[O-])cc1)C1CCS(=O)(=O)C1 (stereo not drawn)	8	32	-9	0	-11	-2	·	·
CC(=O)C1=C(S(=O)(=O)c2ccc(C)cc2)CS(=O)(=O)C1	-14	41	1	2	61*	4	78*	-4
O=C(Nc1nnc(-c2ccco2)s1)C1CCCCC1	-5	-18	6	-2	56*	7	-3	1
CC(C)(O)C1Cc2cc(/C=C/C(=O)O)c(O)cc2O1 (stereo not drawn)	-2	25	·	0	82*	21	94*	-2
COc1ccccc1CC(=O)Nc1ccc(-c2noc(COc3ccc(Cl)c(C)c3)n2)cc1	-5	5	·	-1	-10	1	·	·
CN(C(=O)CSc1nc(C2CC2)n(-c2ccccc2)n1)C1CCS(=O)(=O)C1 (stereo not drawn)	-3	-4	5	-5	-12	-5	·	·
COc1ccccc1CNC(=O)C(=O)NCC1OCCCN1S(=O)(=O)c1cccs1 (stereo not drawn)	-2	12	40	-5	-6	2	·	·
C=CCn1c(=O)c2ccccc2n2c(=S)[nH]nc12	-2	20	·	-7	50*	0	80*	-3
C=C(C)C(=O)Nc1cccc(C2=NOC3(C2)C[C@@H](C(N)=O)N(C(=O)c2ccc(OC)cc2)C3)c1 (stereo partly drawn)	7	22	-8	24	81*	-10	100*	·
COc1cc(/C=C/C(=O)O)ccc1O	1	-30	·	1	-7	-5	·	·
CCOc1ccccc1N1C(=O)CC(Sc2n[nH]c(-c3ccccc3)n2)C1=O (stereo not drawn)	-18	29	17	-2	58*	-1	66*	0
CC1CCc2c(sc(NC(=O)c3nc4ncccn4n3)c2C#N)C1 (stereo not drawn)	-6	47	6	3	54*	4	40*	-2
S=c1nc(C2COc3ccccc3O2)[nH][nH]1 (stereo not drawn)	-6	13	1	1	52*	-2	71*	-3
Cc1ccc(C)c(S(=O)(=O)NCc2ccc(C(=O)N3CCC(Cc4ccccc4)CC3)cc2)c1	-8	1	·	-2	-5	5	·	·
O=C(N/N=C/c1cccc(OC2CSC2)c1)c1ccccc1O	-13	-21	·	-4	73*	-1	-8	-4
CC1(C)O[C@@H]2[C@H](O1)[C@@H](COS(=O)(=O)O)O[C@H]2n1c(=S)[nH]c2c(=O)[nH]c(N)nc21	-2	56	-9	-2	49*	-5	74*	-2
SMILES	H9c2 protect	PfGluPho inh	TAG inh	APOBEC3A inh	A3G deaminase	NadD block	APOBEC3G confirm	UDG ctr A3G
O=[N+]([O-])c1ccc(/C=N/n2c(-c3cccnc3)n[nH]c2=S)cc1	0	30	·	-6	63*	-4	62*	-3
CCCCCC(O)CCc1n[nH]c(=S)n1-c1ccccc1 (stereo not drawn)	-3	35	3	0	41*	5	58*	-3
Cc1cccc(NC(=O)c2nc[nH]c2C(=O)Nc2cccc(C)c2)c1	-12	-9	-3	0	-7	6	·	·
COc1cccc(-c2cc(NC=O)c3ncc(-c4cccc(C(=O)N(C)C)c4)n3c2)c1	32	·	14	·	·	6	·	·
FC(F)(F)c1ccc(C2NCCc3sccc32)cc1 (stereo not drawn)	-8	0	·	1	-1	2	·	·
CCN(Cc1ccc(Br)s1)C(=O)CSc1nnc(C2CC2)n1C1CC1	8	-7	10	·	·	0	·	·
S=c1[nH]nc(-c2ccccc2)n1/N=C/c1cccs1	-1	33	·	1	44*	1	58*	-3
Cc1ccc(C(=O)NNC(=O)CSc2nnc3c(n2)[nH]c2ccc(F)cc23)cc1	-2	2	·	18	56*	6	64*	0
O=C(CCC(=O)OCC(=O)c1ccc(C(F)(F)F)cc1)OCC(=O)c1ccc(C(F)(F)F)cc1	8	-6	11	-2	-4	-3	·	·
CCCCCCNC(=O)N[C@H](C(=O)NCCC[C@H]1CN2C(=NC[C@H]2C)N1CCC(c1ccccc1)c1ccccc1)C(C)O (stereo partly drawn)	·	·	·	4	78*	·	73*	·
Cn1c(C(=O)N[C@@H](Cc2ccccc2)C(=O)O)cc2cc(F)ccc21	12	-21	·	-1	43*	-3	-2	2
COc1ccc(/C=N\NC(=O)c2ccccc2F)cc1COc1ccc(F)cc1F	1	9	37	-3	-4	-5	·	·
